{"source": "the supplement of paper PMC7261846", "system": "Candida albicans SNY425 biofilm", "test": "biofilm OD600 with compound plus antifungal (OD600 (absorbance)); higher = more biofilm remaining", "key": {"[1]": {"conditions": "assay detail: disruption of 24-h mature biofilm (compound + antifungal for a second 24 h)"}, "[2]": {"conditions": "assay detail: sustained inhibition (compound + antifungal during 90-min adherence and 24-h growth)"}}, "note": "± gives the uncertainty stated by the source.", "data": [{"molecule": "CN1C(=O)[C@]23CC4=CC=C[C@H](O)[C@H]4N2C(=O)[C@@]1(CO)SS3", "note": "[Gliotoxin] + CC[C@H](C)C[C@H](C)CCCCCCCCC(=O)N[C@H]1C[C@@H](O)[C@@H](NCCN)NC(=O)[C@@H]2[C@@H](O)CCN2C(=O)[C@H]([C@H](O)CCN)NC(=O)[C@H]([C@H](O)[C@@H](O)c2ccc(O)cc2)NC(=O)[C@@H]2C[C@@H](O)CN2C(=O)[C@H]([C@@H](C)O)NC1=O [caspofungin] (first compound 1 µM)", "values": [{"measurement": "biofilm OD600", "setting": "[1]", "value": "0.217 ± 0.0081"}, {"measurement": "biofilm OD600", "setting": "[2]", "value": "0.0858 ± 0.0052"}]}, {"molecule": "NCCc1ccc(S(=O)(=O)F)cc1", "note": "+ C[C@@H]1[C@H](O)[C@@H](C)/C=C/C=C/C=C/C=C/C=C/C=C/C=C/[C@H](O[C@@H]2O[C@H](C)[C@@H](O)[C@H](N)[C@@H]2O)C[C@@H]2O[C@](O)(C[C@@H](O)C[C@@H](O)[C@H](O)CC[C@@H](O)C[C@@H](O)CC(=O)O[C@H]1C)C[C@H](O)[C@H]2C(=O)O [amphotericin B] (first compound 4 µM)", "values": [{"measurement": "biofilm OD600", "setting": "[1]", "value": "0.303 ± 0.0047"}, {"measurement": "biofilm OD600", "setting": "[2]", "value": "0.184 ± 0.011"}]}, {"molecule": "CN1C(=O)[C@]23CC4=CC=C[C@H](O)[C@H]4N2C(=O)[C@@]1(CO)SS3", "note": "[Gliotoxin] + C[C@@H]1[C@H](O)[C@@H](C)/C=C/C=C/C=C/C=C/C=C/C=C/C=C/[C@H](O[C@@H]2O[C@H](C)[C@@H](O)[C@H](N)[C@@H]2O)C[C@@H]2O[C@](O)(C[C@@H](O)C[C@@H](O)[C@H](O)CC[C@@H](O)C[C@@H](O)CC(=O)O[C@H]1C)C[C@H](O)[C@H]2C(=O)O [amphotericin B] (first compound 1 µM)", "values": [{"measurement": "biofilm OD600", "setting": "[1]", "value": "0.226 ± 0.0062"}, {"measurement": "biofilm OD600", "setting": "[2]", "value": "0.0908 ± 0.0077"}]}, {"molecule": "CN1C(=O)[C@]23CC4=CC=C[C@H](O)[C@H]4N2C(=O)[C@@]1(CO)SS3", "note": "[Gliotoxin] + OC(Cn1cncn1)(Cn1cncn1)c1ccc(F)cc1F [fluconazole] (first compound 1 µM)", "values": [{"measurement": "biofilm OD600", "setting": "[1]", "value": "0.211 ± 0.0079"}, {"measurement": "biofilm OD600", "setting": "[2]", "value": "0.0782 ± 0.0052"}]}, {"molecule": "NCCc1ccc(S(=O)(=O)F)cc1", "note": "+ OC(Cn1cncn1)(Cn1cncn1)c1ccc(F)cc1F [fluconazole] (first compound 4 µM)", "values": [{"measurement": "biofilm OD600", "setting": "[1]", "value": "0.278 ± 0.0089"}, {"measurement": "biofilm OD600", "setting": "[2]", "value": "0.109 ± 0.0077"}]}, {"molecule": "NCCc1ccc(S(=O)(=O)F)cc1", "note": "+ CC[C@H](C)C[C@H](C)CCCCCCCCC(=O)N[C@H]1C[C@@H](O)[C@@H](NCCN)NC(=O)[C@@H]2[C@@H](O)CCN2C(=O)[C@H]([C@H](O)CCN)NC(=O)[C@H]([C@H](O)[C@@H](O)c2ccc(O)cc2)NC(=O)[C@@H]2C[C@@H](O)CN2C(=O)[C@H]([C@@H](C)O)NC1=O [caspofungin] (first compound 4 µM)", "values": [{"measurement": "biofilm OD600", "setting": "[1]", "value": "0.29 ± 0.0053"}, {"measurement": "biofilm OD600", "setting": "[2]", "value": "0.172 ± 0.0053"}]}]}
